Data from the supplement of paper PMC12024529.

Tested on: HEK293 WT BDD-FVIII-Gluc
Experiment: secreted FVIII-Gluc luciferase Z-score vs DMSO control; higher = more FVIII-Gluc secretion
Conditions: 5 µM
Description: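 Natural plant-compound library (480 compounds, ST catalogue IDs) screened on HEK293 cells stably expressing WT BDD-FVIII-Gaussia luciferase fusion at 5 µM. Secreted Gluc activity in the medium is given as a Z-score relative to DMSO controls.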

Row | Compound | secreted FVIII-Gluc luciferase Z-score
1 | COc1cc2c(cc1OC)-c1c(O)c(OC)cc3c1[C@H](C2)N(C)CC3 | 0.65
2 | CC(=O)OC1CC(OC2C(O)CC(OC3C(O)CC(OC4CCC5(C)C(CCC6C5CC(O)C5(C)C(C7=CC(=O)OC7)CCC65O)C4)OC3C)OC2C)OC(C)C1OC1OC(CO)C(O)C(O)C1O (stereo not given) | -4
3 | NCCc1c[nH]c2ccc(O)cc12 | 0.752
4 | COc1cc2c(cc1O)-c1c(O)c(OC)cc3c1[C@H](C2)N(C)CC3 | 0.6
5 | C[C@]12CC[C@H](O)C[C@H]1CC[C@@H]1[C@@H]2C[C@@H](O)[C@]2(C)[C@@H](C3=CC(=O)OC3)CC[C@]12O | -7.45
6 | C[C@]12CC[C@H](O)C[C@@H]1CC[C@@H]1[C@@H]2CC[C@]2(C)C(=O)CC[C@@H]12 | 0.049
7 | C[C@]1(C(=O)O)CCC[C@]2(C)c3cc(O)ccc3CC[C@@H]12 | -1.23
8 | C=C(C)[C@H]1Cc2c(ccc3c2O[C@@H]2COc4cc(OC)c(OC)cc4[C@@H]2C3=O)O1 | -5.82
9 | CC[C@@H](CO)NC(=O)[C@@H]1C=C2c3cccc4[nH]cc(c34)C[C@H]2N(C)C1 | 0.791
10 | COc1cc2c(c(OC)c1OC)-c1ccc(OC)c(=O)cc1C(NC(C)=O)CC2 (stereo not given) | -6.65
11 | CN1C[C@H](CNC(=O)OCc2ccccc2)C[C@@H]2c3cccc4c3c(cn4C)C[C@H]21 | -0.629
12 | CC(C)(O)[C@@H]1[C@H]2OC(=O)[C@@H]1[C@]1(O)C[C@H]3O[C@]34C(=O)O[C@H]2[C@]14C | -0.634
13 | C=C(C)[C@@H]1[C@H]2OC(=O)[C@@H]1[C@]1(O)C[C@H]3O[C@]34C(=O)O[C@H]2[C@]14C | 0.972
14 | O=C1C[C@@H]2OCC=C3CN4CC[C@]56c7ccccc7N1[C@H]5[C@H]2[C@H]3C[C@H]46 | -0.432
15 | CCC1CN2CCC1CC2C(O)c1ccnc2ccccc12 (stereo not given) | 0.33
16 | CCC12CCCN3CCC4(c5ccc(OC)c(O)c5N(C(C)=O)C4CC1)C32 (stereo not given) | 0.655
17 | CCN1C[C@@]2(COC)C3[C@@H](OC)[C@H]4C1[C@@]3(C1C[C@@]3(O)[C@H](OC(=O)c5ccccc5)C1[C@]4(OC(C)=O)[C@@H](O)[C@@H]3OC)[C@@H](OC)C[C@H]2O (stereo not given in full) | -0.523
18 | O=C1CCCC2[C@@H]3CCCN4CCC[C@H](CN12)[C@H]34 (stereo not given in full) | 0.572
19 | COc1cc2c(cc1OC)-c1c(OC)c(OC)c(CO)c3c1C(C2)N(C)CC3 (stereo not given) | -0.0378
20 | Cc1cc2c(C(C)C)c(O)c(O)c(C=O)c2c(O)c1-c1c(C)cc2c(C(C)C)c(O)c(O)c(C=O)c2c1O | 1.13

Row | Compound | secreted FVIII-Gluc luciferase Z-score
21 | CC1=CC(=O)c2c(O)cccc2C1=O | -2.68
22 | O=c1ccc2cc(OC3OC(CO)C(O)C(O)C3O)c(O)cc2o1 (stereo not given) | 0.455
23 | COc1cc2c(cc1O)CC1c3c(cc(O)c(OC)c3-2)CCN1C (stereo not given) | -0.91
24 | CCCCCC[C@H]1C(=O)O[C@H](C)[C@H](NC(=O)c2cccc(NC=O)c2O)C(=O)O[C@@H](C)[C@@H]1OC(=O)CC(C)C | -3.29
25 | CN1C[C@H](C(=O)N[C@]2(C)O[C@@]3(O)[C@@H]4CCCN4C(=O)[C@H](Cc4ccccc4)N3C2=O)C[C@@H]2c3cccc4[nH]cc(c34)C[C@H]21 | 0.0715
26 | COc1cccc2c1cc([N+](=O)[O-])c1c(C(=O)O)cc3c(c12)OCO3 | 0.158
27 | CCCN1C[C@H](CSC)C[C@@H]2c3cccc4[nH]cc(c34)C[C@H]21 | 0.385
28 | CN[C@H]1CCc2cc(OC)c(OC)c(OC)c2-c2ccc(OC)c(=O)cc21 | -3.62
29 | CN[C@@H](Cc1c[nH]c2ccccc12)C(=O)O | 0.0662
30 | Oc1ccc(CC2NCCc3cc(O)c(O)cc32)cc1O (stereo not given) | 0.392
31 | COc1ccc(CC2NCC(O)C2OC(C)=O)cc1 (stereo not given) | -4.62
32 | CCC1(O)C(=O)OCc2c1cc1n(c2=O)Cc2cc3ccccc3nc2-1 (stereo not given) | -3.23
33 | C=C[C@H]1CN2CCC1C[C@@H]2C(O)c1ccnc2ccccc12 (stereo not given in full) | 0.484
34 | COc1ccc2c3c([nH]c2c1)C(C)=NCC3 | -2.05
35 | CN1Cc2c(ccc3c2OCO3)C2C(O)Cc3cc4c(cc3C21)OCO4 (stereo not given) | -5.22
36 | COc1cc2c(cc1OC)C(C)NCC2 (stereo not given) | 0.0745
37 | C=C1C/C(=C/C)C(=O)O[C@@H]2CCN3CC=C(COC(=O)[C@]1(C)O)[C@H]23 | 0.649
38 | COC(C)C(O)(C(=O)OC1=CCN2CC[C@H](O)[C@@H]12)C(C)C (stereo not given in full) | -0.914
39 | COc1ccc2c(c1OC)CN1CCc3cc4c(cc3C1C2)OCO4 (stereo not given) | 0.658
40 | COc1ccc2c(c1O)-c1c(OC)c(OC)cc3c1C(C2)N(C)CC3 (stereo not given) | 0.615
